In PubChem BioAssay AID602449 (Sanford-Burnham Center for Chemical Genomics, 2012):
Among all 360,000 compounds or so, about 5,000 (1.4%) were called active. This is one part of a sample in which actives are shown more often than they occur. Values without a mark were called inactive.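 How the source made its calls: active means inhibition of 50% or more, scaled per plate between neutral and stimulator controls; inactive means the rest.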

experiment: blockers of Ca2+-induced mitochondrial swelling – biochemical, isolated mouse mitochondria, absorbance, primary screen (AID 602449); settings: 30 min, at 10 µM, stronger effect = higher value;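 further: 0% = DMSO wells given calcium and 100% = 1 mM EGTA wells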

| SMILES | inhibition |
| --- | --- |
| Cc1cc(F)ccc1NC(=S)NCCc1ccccc1 | 0% |
| COc1ccc(NC(=O)CN(C)C(=O)c2cc(C3CC3)nn2-c2ccccc2)cc1 | -0.5% |
| CCN(CC)c1ccc(NC(=O)c2ccc(=O)[nH]c2)cc1S(=O)(=O)Nc1ccc(OC)cc1 | -0.4% |
| CCOc1ccc(C(O)Cn2c(=N)n(CCN3CCCCC3)c3ccccc32)cc1 (centres undefined) | 3.5% |
| C=CCSc1nsc(NC(=O)Nc2cccc(C(C)=O)c2)n1 | 97.4% (active) |
| CC(C)N(Cc1ccccc1)C(=S)Nc1ccc(OC(F)F)cc1 | 5.8% |
| O=C(CCN1C(=O)/C(=C/c2cccs2)SC1=S)NNC(=O)c1cccc(O)c1 | 67.7% (active) |
| O=C(CCCOc1ccccc1)Nc1cccc(C(=O)O)c1 | 0.4% |
| Cc1cccnc1NC(=O)Cn1c(=O)oc2ccccc21 | -0.1% |
| Cc1ccc(CC(=O)Nc2ccc(S(=O)(=O)N3CCOCC3)cc2)cc1C | 1% |
| S=C(Nc1cccc(Cl)c1)Nc1ccc2cn[nH]c2c1 | 55% (active) |
| CS(=O)(=O)N(Cc1ccccc1)c1ccc(C(=O)NN=C2CCCCCC2)cc1 | 0.9% |
| Cc1ccc(C(=O)Nc2ccn(C)n2)cc1 | 1.3% |
| COC(=O)c1sccc1NC(=O)CSc1ccccc1NS(=O)(=O)c1cc(Cl)ccc1Cl | 86.3% (active) |
| Cc1nnc(NC(=O)Cn2c(=O)sc3ccccc32)s1 | -2.7% |
| O=C(c1cc(COc2c(F)cccc2F)on1)N1CCSCC1 | 2% |
| O=C(/C=C/c1ccc(Cl)cc1)Nc1ccc(S(=O)(=O)Nc2ncccn2)cc1 | -0.3% |
| NNc1nc2c(Cl)cccc2s1 | -0.9% |
| Cc1cc(NC(=O)OC(C)C)ccc1-c1ccc(NC(=O)OC(C)C)cc1C | 0.8% |
| COc1ccc(CN2CCOC2=O)cc1OC | 0.9% |
| CSc1nsc(SCC(=O)Nc2cc(C(=O)O)ccc2C)n1 | -0.5% |
| CC(=O)OC1CCC2C3CCC4=C(CC(F)C(=O)C4)C3CCC12C (centres undefined) | 1.6% |
| Cc1oc2cc([N+](=O)[O-])c(O)c([N+](=O)[O-])c2c1C(=O)c1ccc(Br)cc1 | 74.4% (active) |
| CC(C)(C)C(=O)NC(NC(=S)Nc1ccc(S(N)(=O)=O)cc1)C(Cl)(Cl)Cl (centres undefined) | -2.5% |

| SMILES | inhibition |
| --- | --- |
| CC(=O)Nc1ccc(NS(=O)(=O)c2ccc3c(c2)NC(=O)CC(=O)N3)cc1 | -1.8% |
| Cc1noc(C)c1COC(=O)c1cc2ccccc2cc1O | 1% |
| Cc1nc(CNS(=O)(=O)c2cc([N+](=O)[O-])ccc2C)cs1 | 0.4% |
| Fc1ccc(N2N=C(c3cccs3)CC2c2ccco2)c(F)c1 (centres undefined) | 57.7% (active) |
| CCOC(=O)Nc1ccc2c(c1)N(C(=O)CCN1CCN(CCO)CC1)c1ccccc1CC2 | 0.2% |
| COc1ccc([N+](=O)[O-])cc1NCC(=O)c1ccc(C)cc1 | 0.6% |
| N/C(=N\OC(=O)CCCC(=O)O)c1ncc(C(F)(F)F)cc1Cl | -0.2% |
| CN/C(=C\[N+](=O)[O-])NCCSCc1csc(CN(C)C)n1 | -1.8% |
| O=C(Nc1ccccc1)c1ccccc1NC(=O)C(F)(F)F | 57.7% (active) |
| O=C(CN1CCN(C(=S)NC2CCCC2)CC1)Nc1ccc(Oc2ccccc2)cc1 | 5.8% |
| S=C(Nc1cccc(Cl)c1)Nc1ccc2c(c1)OCCO2 | 53.6% (active) |
| Nc1nc(CSc2nnnn2-c2ccccc2)nc(Nc2ccccc2)n1 | 0% |
| CCCCN1C(N)=NC[C@@H]1Cc1ccccc1 | -0.6% |
| CCSc1nsc(NC(=O)Nc2cccc(C(C)=O)c2)n1 | 87.2% (active) |
| CN(C)Cc1ccccc1C1(O)c2ccccc2CSc2ccccc21 (centres undefined) | 52.8% (active) |
| COC(=O)C1C(=O)NCC1c1ccc(OC)cc1 (centres undefined) | 1.1% |
| CCn1c(=O)n(CC)c2cc(N3CCCC3)c(NC(=O)c3ccccc3Br)cc21 | 0.5% |
| Cc1c(NC(=S)NC(=O)CCc2ccccc2)c(=O)n(-c2ccccc2)n1C | 0.3% |
| Cc1nc(N2CCOCC2)c2c(C)c(C(=O)Nc3ccc(C(F)(F)F)cc3)sc2n1 | 72.5% (active) |
| Cc1nnc(SCC(=O)N(C(C)C)C(C)C)nc1C | -1.3% |
| O=C(Nc1ccccc1Cc1ccccc1)c1ccc2c(c1)SC1=NS(=O)(=O)CCN12 | 1.9% |
| Cc1c(S(=O)(=O)NC(C)c2ccccc2)c(=O)n(C)c(=O)n1C (centres undefined) | 1.4% |
| CCCc1cc(=S)n2c([nH]c3ccccc32)c1C#N | 94.4% (active) |
| COc1ccc(/C=C/C(=O)Nc2ccc(C34CC5CC(CC(O)(C5)C3)C4)cc2)cc1OC | -0.1% |

| SMILES | inhibition |
| --- | --- |
| COC(=O)c1scc(C)c1NC(=O)CSc1ccc(Cl)cc1 | 3.3% |
| COC(=O)Nc1ncc(CN2C(=O)c3ccccc3C2=O)s1 | -1.2% |
| C/C(CC(=O)Nc1cccc(C(F)(F)F)c1)=N\NC(=O)C(=O)NCC(C)C | -0.9% |
| Cn1c(-c2sccc2OCc2cccc(C(F)(F)F)c2)n[nH]c1=S | 0.2% |
| O=C(Nn1cnc2ccccc2c1=O)c1ccc(F)cc1Cl | 0.6% |
| CCCC[C@@H]1CN=C(N)N1CCCC | 1.3% |
| Cc1ccc(-c2c[n+](=O)c3c(n2[O-])CCC3)cc1 | 0.3% |
| COc1ccc2oc(-c3cccc(NC(=O)CSc4ccc(Cl)cc4)c3)nc2c1 | 86.6% (active) |
| CC(=O)OC(COc1ccc(F)cc1)Cn1cnc2ccccc21 (centres undefined) | 0.4% |
| COC(=O)[C@@]12C[C@@H](CC(=O)NCCCCc3ccccc3)C(=O)N(CCc3ccc(OC)c(OC)c3)C1=CCC(C)(C)C2 | -2.6% |
| CCCc1ccc(OCCNC(=O)c2ccccc2Br)cc1 | 0.4% |
| Cn1c(=O)c(=O)n(C)c2cc(S(=O)(=O)NCCN3CCN(c4ccccc4F)CC3)ccc21 | 1.9% |
| Cc1nc(N2CCN(c3ccccn3)CC2)c2c(C)c(C(=O)Nc3ccc(F)c(Cl)c3)sc2n1 | 16.7% |
| CC1=NN(/C(=N\c2nnc(C)s2)Nc2ccccc2)[C@H](c2ccc(C)cc2)S1 | 0.1% |
| CC1(c2ccc3ccccc3c2)NC(=O)N(CC(N)=O)C1=O (centres undefined) | 1% |
| C/C(=N/NC(=O)C1COc2ccccc2O1)c1ccco1 (centres undefined) | 0.4% |
| Cc1ccc(C)c(N2CCN(C(=O)Cn3ncn4cccc4c3=O)CC2)c1 | 0.1% |
| O=C(NCCOc1ccccc1F)Nc1ccc(Br)cc1 | 87.9% (active) |
| COc1cccc(/C=C(/CC(=O)Nc2ccc(N3CCOCC3)cc2)c2nc3ccccc3s2)c1 | -0.3% |
| Cc1c(C(=O)O)nnn1-c1nonc1N | -1.7% |
| COCCN1C(=O)C(=O)/C(=C(/O)c2ccc(S(=O)(=O)N3CCCCC3)cc2)C1c1ccc(OC)c(OC)c1 (centres undefined) | -0.3% |
| CCN(CC(=O)Nc1ccccc1OC)C(=O)CC1CC2CCC1C2 (centres undefined) | 0.6% |
| CCC(c1nnc(SCC(=O)NNC(=O)c2ccccc2)n1Cc1ccccc1)N(C)C (centres undefined) | 1.2% |
| Cc1cc([N+](=O)[O-])c(NC2CCCCC2)c([N+](=O)[O-])c1 | 0.6% |

| SMILES | inhibition |
| --- | --- |
| Cc1nc2c(OCc3ccc(Cl)cc3)cccn2c1N(C)Cc1cccs1 | 79.6% (active) |
| Cc1ccc(C(=O)NCC(=O)O)s1 | -1.7% |
| COc1ccc(CCNC(=O)c2ccccc2-c2ccccc2C(=O)O)cc1OC | -0.5% |
| CCOC(=O)C1(Cc2ccc(O)cc2)NC(c2ccccc2F)C2C(=O)N(C)C(=O)C21 (centres undefined) | -1.2% |
| CCCN(CC1COc2ccccc2O1)C(=S)Nc1ccc(C)cc1 (centres undefined) | 2.3% |
| CCOC(=O)c1c(NC(=O)C(C)Sc2c[nH]c3ccccc23)sc2c1CCC2 (centres undefined) | 3.9% |
| NC(N)=N/N=C/c1ccc(Cl)c([N+](=O)[O-])c1 | 90.5% (active) |
| COc1ccc(Br)cc1C(=O)NC(=S)Nc1cc(-c2nc3ccccc3[nH]2)ccc1C | 70.7% (active) |
| N#Cc1cc([N+](=O)[O-])ccc1NC(=O)COC(=O)c1cnccn1 | -1.8% |
| CSc1nccc(NC(=O)c2ccc(C(C)(C)C)cc2)n1 | 95.6% (active) |
| Nc1[nH]c(C(=O)c2ccccc2)c(-c2ccc(Br)cc2)c1C(=O)NC1CC1 | 0.8% |
| CC(C)CC(COCc1ccc(Cl)cc1)N1CCN(C(=O)c2ccc(C(F)(F)F)cc2)CCC1=O (centres undefined) | -1.6% |
| O=C(NC(=O)c1cc(OCC(F)(F)F)ccc1OCC(F)(F)F)Nc1ccccc1 | 12.2% |
| CC1CCC(N2CC(=O)N(Cc3ccc4c(c3)OCO4)C(c3ccc(F)cc3)C2=O)CC1 (centres undefined) | -0.9% |
| CCOC(=O)C1CSC(CC(=O)Nc2ccc(OCC)cc2)C(=O)N1 (centres undefined) | 3.6% |
| O=C1CS(=O)CN1c1ccc(Oc2ccccc2)cc1 (centres undefined) | 1.6% |
| CCOc1ccc(NC(=O)CN(C)C(=O)CSc2ccccc2)cc1OCC | 1% |
| O=S(=O)([N-]c1nc2ccccc2nc1-[n+]1ccc(Cc2ccccc2)cc1)c1ccc(Br)s1 | 5% |
| COC(=O)[C@]1(S(=O)(=O)c2ccccc2)C[C@@H]2ON=C(c3ccc(OC)cc3)[C@@H]2C1 | 1% |
| S=C(NCC1COc2ccccc2O1)Nc1ccc(Br)cc1 (centres undefined) | 91.4% (active) |
| CCn1c(NC(=O)c2ccccc2)c(-c2cccs2)c(=O)c2ccccc21 | 1.4% |
| CC(Nc1ccccc1)c1cccnc1 (centres undefined) | -1.4% |
